Data: PubChem BioAssay
Inconclusive results are not listed. Activity calls are given as the source filed them.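 The calls were made as follows, unless noted: active = differentiation response of at least 50%, scaled between solvent and reference control, from cells with both markers; inactive = the rest.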

What was measured:
[1] = yeast TOR pathway RPL19A-GFP modulators, primary screen, cell-based, S. cerevisiae, multiplex flow cytometry (AID 1862; in the data active = percent of DMSO control GFP below about 86%;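 also: lower values mimic rapamycin by blocking the RPL19A rise seen in DMSO cells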); settings: S. cerevisiae RPL19A-GFP strain, flow cytometry fluorescence, 3 h; at 10 µM; stronger effect = lower value
[2] = modulators of MEP2-GFP levels in yeast, primary screen, S. cerevisiae, multiplex flow cytometry (AID 1867;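 active = GFP response, as percent of the DMSO control, above the screen-wide mean plus 3 SD, about 139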;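 also: median GFP channel fluorescence of barcode-gated MEP2-GFP cells measured by flow cytometry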); settings: S. cerevisiae MEP2-GFP strain, 3 h, at 10 µM, stronger effect = higher value, 100% means same as DMSO wells
[3] = modulators of CIT2-GFP expression in yeast, primary screen, S. cerevisiae, GFP fusion, multiplex flow cytometry (AID 1870;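 active = percent response above a set limit, the screen-wide mean plus 3 SD, cut at about 130% in these data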;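 also: barcoded CIT2-GFP strain pooled with four other GFP strains with rapamycin as positive control; median GFP fluorescence per well over plate mean of DMSO wells so 100% = DMSO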); settings: 3 h, at 10 µM, stronger effect = higher value
[4] = modulators of LAP4-GFP expression in yeast, primary screen, S. cerevisiae, multiplex flow cytometry (AID 1873;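 active = GFP signal, as percent of the solvent control, above the screen mean plus 3 SD, about 149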); settings: 3 h, at 10 µM, stronger effect = higher value
[5] = modulators of AGP1-GFP expression in yeast TOR pathway, primary screen, cell-based, multiplex flow cytometry, S. cerevisiae (AID 1887;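 active = GFP signal above the screen-wide mean plus 3 SD, that is over about 124.5% of the solvent control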;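 also: AGP1-GFP fusion strain of S. cerevisiae within a five-strain barcoded multiplex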); settings: 3 h, at 10 µM, stronger effect = higher value
[6] = inhibitors of CD8+ T cell-vesicle binding, pilot screen, LFA-1/ICAM-1 modulator project, MLPCN validation set, flow cytometry (AID 2523;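 active = response below a set limit, under 55% cells CD8-positive and vesicle-bound, and CD8 cells' 90th-percentile brightness under 279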;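 as to vesicle binding response: mean PE anti-B7-1 fluorescence of CD8+ cells relative to row control; 100% = QL9-loaded vesicles with DMSO vehicle in the same plate row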); settings: 2C mouse CD8+ T cells, at 7 µM, stronger effect = lower value; double positive events: measured here: CD8+/vesicle+ event percentage
[7] = target: Integrin beta-1 (Homo sapiens) + Integrin alpha-4 (Homo sapiens) (UniProt P13612+P05556); assay: inhibition of HUTS-21 binding to VLA-4, pilot screen, VLA-4 allosteric modulator project, U937 cells, HUTS-21 mAb, flow cytometry, validation set (AID 2674;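 active = inhibition above 50%, about 3 SD of the validation set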;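 also: antibody binding induced by the VLA-4 ligand LDV present at three times its Kd; 0% = LDV ligand with antibody and no compound and 100% = antibody without LDV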); settings: HUTS-21 LIBS mAb binding, at 6.7 µM, stronger effect = higher value, binding induced by LDV ligand
[8] = superoxide lowering in aged yeast cells, pilot screen, validation compound set (AID 2706;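 active = superoxide response below 65% of plate, a cut near 3 SD across the whole screen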;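 also: yeast exposed to compound for one week at 30 degrees C before staining; 100% = mean of all compound wells on the same plate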); settings: S. cerevisiae aging, superoxide DHE fluorescence; at 10 µM; stronger effect = lower value
[9] = target: Beta-adrenergic receptor kinase 1 (Homo sapiens) (UniProt P25098); assay: GRK2 binders displacing RNA aptamer, biochemical, validation, human GRK2, bead flow cytometry (AID 488806;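 active = aptamer binding inhibition above 30%, about 3 SD of noise from non-fluorescent compounds; inactive = inhibition at or below 30%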); settings: bead-bound GRK2, FAM-aptamer displacement, at 10 µM, stronger effect = higher value
[10] = target: Beta-2 adrenergic receptor (Homo sapiens) (UniProt P07550); assay: beta2AR agonists driving receptor internalization, pilot screen, cell-based, FAP fluorogen, flow cytometry, validation set (AID 504459;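 active = percent response above 42, roughly 3 SD of non-fluorescent test compounds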;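 also: agonist-driven loss of surface beta2AR via internalization measured by FAP dye flow cytometry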); settings: Am2.2-beta2AR cells, FAP surface receptor flow cytometry; at 10 µM; stronger effect = higher value
[11] = target: AP-2 complex subunit beta (Homo sapiens) (UniProt P63010); assay: inhibitors of arrestin peptide binding to AP2, pilot screen, biochemical, validation set, GST-AP2 beads, flow cytometry (AID 504541;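 active = inhibition above 54%, about 3 SD of non-fluorescent compounds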;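 also: AP2 carries R879A mutation and is captured from E. coli lysate; bead-bound FITC arrestin peptide fluorescence measuring arrestin peptide binding to AP2; 0% = DMSO wells and 100% = excess unlabeled arrestin peptide control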); settings: FITC arrestin peptide, at 10 µM, stronger effect = higher value, AP2 beta2 appendage fragment, R879A mutant
[12] = yeast V-ATPase proton transport modulators, S. cerevisiae, pHLuorin, HTS validation (AID 504600; in the data active = response above about 15%;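 also: plate controls were DMSO for no effect and reference compound for full effect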); settings: S. cerevisiae pHLuorin cytosolic pH, at 10 µM, stronger effect = higher value
[13] = system: anti-desmoglein-3 scFv antibody binding to human DSG3; assay: inhibitors of anti-DSG3 scFv binding to DSG3, pilot screen, biochemical, validation compound set, bead-based, flow cytometry (AID 588368;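 active = binding below the plate cutoff, the plate median minus 3 SD, with a reading above zero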;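 also: signal is the median channel fluorescence of bead-bound GFP antibody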); settings: Protein G beads, DSG3-Fc, scFv-GFP binding, at 10 µM, stronger effect = lower value
[14] = inhibitors of fungal efflux pumps CDR1, CDR2, MDR1, pilot screen, validation compound set, multiplex, phenotypic (AID 588506;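 active = efflux inhibition above 0.42, the validation set average plus 4 SD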;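 also: Nile Red retained in cells so higher fluorescence means more efflux inhibition; 0 = negative control wells and 1 = enniatin B 25 µM full block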); settings: S. cerevisiae pump-expressing triplex, Nile Red efflux flow cytometry; at 10 µM; stronger effect = higher value; the pumps come from Candida albicans
[15] = target: ATP-binding cassette sub-family B member 6 (Homo sapiens) (UniProt Q9NP58); assay: ABCB6 transporter inhibitors, pilot screen, K562-ABCB6 cells, flow cytometry, validation set (AID 588550;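 active = inhibition above the screen-wide mean plus 3 SD, about 51%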;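 also: 0% = DMSO wells and 100% = benzethonium chloride 70 µM positive control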); settings: K562-ABCB6 porphyrin accumulation, 1 h, at 10 µM, stronger effect = higher value
[16] = promoters of myeloid differentiation in arrested cells, primary screen, cell-based, GFP/MAC1 double positive, flow cytometry, validation set (AID 588685); settings: ER-HoxA9 marrow cells, stronger effect = higher value, normalized: vehicle 0, fulvestrant 100;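 also: compound exposure lasts four days before antibody staining and flow analysis; 0% = DMSO wells and 100% = 5 µM fulvestrant positive control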

Chain of Integrin beta-1 (Homo sapiens) + Integrin alpha-4 (Homo sapiens) (P05556 whole entry, looked up): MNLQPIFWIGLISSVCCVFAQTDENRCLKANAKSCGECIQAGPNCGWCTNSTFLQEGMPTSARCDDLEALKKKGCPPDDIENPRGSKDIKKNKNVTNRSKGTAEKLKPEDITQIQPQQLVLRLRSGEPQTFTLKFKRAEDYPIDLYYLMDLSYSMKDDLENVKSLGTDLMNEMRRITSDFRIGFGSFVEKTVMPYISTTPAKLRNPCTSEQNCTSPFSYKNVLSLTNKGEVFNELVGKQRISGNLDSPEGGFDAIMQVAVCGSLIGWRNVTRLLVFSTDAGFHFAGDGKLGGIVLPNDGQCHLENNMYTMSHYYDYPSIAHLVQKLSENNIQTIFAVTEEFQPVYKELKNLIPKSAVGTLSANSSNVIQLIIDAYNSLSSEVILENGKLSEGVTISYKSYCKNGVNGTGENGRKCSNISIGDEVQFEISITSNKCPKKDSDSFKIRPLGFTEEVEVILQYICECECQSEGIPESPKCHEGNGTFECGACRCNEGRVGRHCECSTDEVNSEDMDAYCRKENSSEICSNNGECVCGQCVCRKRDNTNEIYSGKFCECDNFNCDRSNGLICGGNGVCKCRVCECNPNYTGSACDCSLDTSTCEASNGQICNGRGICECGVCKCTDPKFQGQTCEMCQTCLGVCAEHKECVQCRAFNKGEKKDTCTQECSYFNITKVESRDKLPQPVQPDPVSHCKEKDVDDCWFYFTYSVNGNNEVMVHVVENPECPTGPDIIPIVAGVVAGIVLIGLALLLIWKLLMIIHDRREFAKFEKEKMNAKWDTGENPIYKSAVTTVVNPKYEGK
Chain of Integrin beta-1 (Homo sapiens) + Integrin alpha-4 (Homo sapiens) (P13612 whole entry, looked up): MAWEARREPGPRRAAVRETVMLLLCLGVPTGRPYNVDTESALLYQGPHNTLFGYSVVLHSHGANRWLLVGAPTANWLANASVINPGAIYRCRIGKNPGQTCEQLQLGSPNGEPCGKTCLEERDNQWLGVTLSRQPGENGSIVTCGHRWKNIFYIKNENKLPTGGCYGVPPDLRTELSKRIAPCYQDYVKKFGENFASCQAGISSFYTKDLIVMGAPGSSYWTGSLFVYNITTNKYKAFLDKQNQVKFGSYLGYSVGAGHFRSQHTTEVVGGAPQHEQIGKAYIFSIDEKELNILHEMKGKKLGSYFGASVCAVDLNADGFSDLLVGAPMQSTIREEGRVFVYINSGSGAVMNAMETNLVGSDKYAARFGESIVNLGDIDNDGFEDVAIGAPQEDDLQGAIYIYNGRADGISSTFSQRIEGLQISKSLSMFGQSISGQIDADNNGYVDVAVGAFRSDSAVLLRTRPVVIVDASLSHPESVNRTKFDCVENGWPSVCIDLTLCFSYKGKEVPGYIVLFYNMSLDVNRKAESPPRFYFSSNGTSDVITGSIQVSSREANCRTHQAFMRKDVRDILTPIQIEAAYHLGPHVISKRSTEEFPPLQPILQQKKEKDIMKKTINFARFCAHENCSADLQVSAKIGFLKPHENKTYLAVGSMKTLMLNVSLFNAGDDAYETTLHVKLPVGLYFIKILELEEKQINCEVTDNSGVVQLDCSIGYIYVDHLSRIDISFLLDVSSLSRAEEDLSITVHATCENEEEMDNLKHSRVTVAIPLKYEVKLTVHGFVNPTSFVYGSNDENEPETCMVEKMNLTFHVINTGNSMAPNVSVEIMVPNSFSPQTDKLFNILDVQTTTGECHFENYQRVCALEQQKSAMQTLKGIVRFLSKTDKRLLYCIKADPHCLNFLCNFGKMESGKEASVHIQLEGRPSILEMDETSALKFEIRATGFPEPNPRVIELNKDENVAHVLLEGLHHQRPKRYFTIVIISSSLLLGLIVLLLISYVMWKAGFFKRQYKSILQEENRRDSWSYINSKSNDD
Chain of Beta-2 adrenergic receptor (Homo sapiens) (P07550 whole entry, looked up): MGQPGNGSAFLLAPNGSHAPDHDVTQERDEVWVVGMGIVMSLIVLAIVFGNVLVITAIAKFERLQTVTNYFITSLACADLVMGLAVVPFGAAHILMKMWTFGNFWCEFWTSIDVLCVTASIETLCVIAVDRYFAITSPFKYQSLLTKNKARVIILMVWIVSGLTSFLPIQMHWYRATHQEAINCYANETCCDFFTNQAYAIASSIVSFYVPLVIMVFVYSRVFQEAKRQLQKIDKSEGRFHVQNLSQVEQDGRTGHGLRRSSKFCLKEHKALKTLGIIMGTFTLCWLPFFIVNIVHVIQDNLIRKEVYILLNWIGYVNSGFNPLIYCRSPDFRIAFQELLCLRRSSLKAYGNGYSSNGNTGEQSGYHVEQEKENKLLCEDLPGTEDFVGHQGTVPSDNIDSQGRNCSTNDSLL
Chain of ATP-binding cassette sub-family B member 6 (Homo sapiens) (Q9NP58 whole entry, looked up): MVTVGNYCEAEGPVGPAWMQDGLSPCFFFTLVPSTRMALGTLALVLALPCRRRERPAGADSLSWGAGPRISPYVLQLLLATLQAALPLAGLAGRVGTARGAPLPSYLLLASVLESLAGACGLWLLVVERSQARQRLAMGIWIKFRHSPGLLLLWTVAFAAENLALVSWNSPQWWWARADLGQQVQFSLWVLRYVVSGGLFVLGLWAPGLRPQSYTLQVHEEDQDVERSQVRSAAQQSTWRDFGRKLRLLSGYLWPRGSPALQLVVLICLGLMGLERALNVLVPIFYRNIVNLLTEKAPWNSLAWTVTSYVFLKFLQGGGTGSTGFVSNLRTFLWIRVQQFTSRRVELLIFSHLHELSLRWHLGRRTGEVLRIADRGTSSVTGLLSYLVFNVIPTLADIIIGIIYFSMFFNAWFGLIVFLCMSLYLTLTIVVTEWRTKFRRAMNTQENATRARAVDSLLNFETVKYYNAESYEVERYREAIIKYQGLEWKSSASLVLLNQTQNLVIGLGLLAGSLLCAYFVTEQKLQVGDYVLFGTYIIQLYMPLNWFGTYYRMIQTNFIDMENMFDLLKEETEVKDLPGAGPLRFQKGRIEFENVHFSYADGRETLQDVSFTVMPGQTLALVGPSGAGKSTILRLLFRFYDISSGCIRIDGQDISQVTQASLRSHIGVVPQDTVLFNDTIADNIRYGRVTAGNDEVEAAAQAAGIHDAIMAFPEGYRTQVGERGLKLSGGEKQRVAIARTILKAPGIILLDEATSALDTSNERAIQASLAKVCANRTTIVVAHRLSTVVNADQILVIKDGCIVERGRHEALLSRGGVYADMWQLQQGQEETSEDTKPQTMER
Chain of AP-2 complex subunit beta (Homo sapiens) (P63010 whole entry, looked up, the tested form may be a part, one chain of several): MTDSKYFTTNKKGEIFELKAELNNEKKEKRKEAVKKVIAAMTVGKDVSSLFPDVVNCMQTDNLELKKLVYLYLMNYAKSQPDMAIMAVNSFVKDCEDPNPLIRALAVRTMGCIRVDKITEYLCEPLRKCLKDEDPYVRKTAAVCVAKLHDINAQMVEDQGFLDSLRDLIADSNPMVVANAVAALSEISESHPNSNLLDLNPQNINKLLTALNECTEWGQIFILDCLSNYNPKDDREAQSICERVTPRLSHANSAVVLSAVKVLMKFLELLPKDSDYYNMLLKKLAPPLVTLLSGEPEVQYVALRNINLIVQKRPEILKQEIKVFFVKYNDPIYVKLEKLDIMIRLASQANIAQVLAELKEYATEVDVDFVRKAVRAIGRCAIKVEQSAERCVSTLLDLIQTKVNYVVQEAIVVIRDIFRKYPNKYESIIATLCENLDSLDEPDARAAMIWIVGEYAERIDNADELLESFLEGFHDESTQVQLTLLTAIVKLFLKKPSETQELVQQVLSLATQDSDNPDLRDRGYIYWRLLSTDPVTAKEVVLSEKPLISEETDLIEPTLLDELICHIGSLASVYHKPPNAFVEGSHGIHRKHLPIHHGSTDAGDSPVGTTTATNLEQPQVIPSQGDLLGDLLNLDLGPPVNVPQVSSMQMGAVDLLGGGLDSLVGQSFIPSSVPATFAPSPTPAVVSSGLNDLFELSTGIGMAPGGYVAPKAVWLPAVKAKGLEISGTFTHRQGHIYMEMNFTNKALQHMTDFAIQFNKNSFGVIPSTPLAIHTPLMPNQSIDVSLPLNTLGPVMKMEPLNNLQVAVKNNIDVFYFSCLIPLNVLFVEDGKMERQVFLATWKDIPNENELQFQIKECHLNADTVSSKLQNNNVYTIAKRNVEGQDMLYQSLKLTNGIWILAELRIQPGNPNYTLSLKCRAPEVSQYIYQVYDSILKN
Chain of Beta-adrenergic receptor kinase 1 (Homo sapiens) (P25098 whole entry, looked up): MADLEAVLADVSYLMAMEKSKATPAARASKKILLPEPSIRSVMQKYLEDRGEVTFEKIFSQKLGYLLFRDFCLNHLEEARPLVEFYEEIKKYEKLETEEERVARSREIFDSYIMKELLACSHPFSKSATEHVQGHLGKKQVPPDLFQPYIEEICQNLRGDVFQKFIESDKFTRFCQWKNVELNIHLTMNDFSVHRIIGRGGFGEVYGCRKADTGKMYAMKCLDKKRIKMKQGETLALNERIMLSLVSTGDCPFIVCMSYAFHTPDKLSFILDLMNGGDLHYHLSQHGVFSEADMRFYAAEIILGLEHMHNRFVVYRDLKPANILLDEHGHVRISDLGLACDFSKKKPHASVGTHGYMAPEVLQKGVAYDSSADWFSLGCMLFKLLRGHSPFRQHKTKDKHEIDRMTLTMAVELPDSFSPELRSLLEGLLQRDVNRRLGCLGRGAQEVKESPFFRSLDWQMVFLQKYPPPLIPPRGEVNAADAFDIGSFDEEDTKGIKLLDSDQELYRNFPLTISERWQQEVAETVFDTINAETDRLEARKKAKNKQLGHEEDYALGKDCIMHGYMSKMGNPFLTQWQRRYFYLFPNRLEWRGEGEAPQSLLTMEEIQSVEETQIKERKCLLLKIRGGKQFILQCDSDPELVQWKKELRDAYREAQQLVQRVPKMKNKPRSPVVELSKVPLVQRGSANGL

SMILES | percent of DMSO control GFP [1] | GFP response vs DMSO [2] | percent response of DMSO control [3] | GFP response vs DMSO [4] | GFP response, % of DMSO [5] | double positive events [6] | vesicle binding response [6] | inhibition [7] | superoxide response (% of plate) [8] | aptamer binding inhibition [9] | response [10] | inhibition [11] | response [12] | binding (% of control) [13] | efflux inhibition (fraction of control) [14] | inhibition [15] | differentiation response [16]
CN(C)[C@@H]1C(=O)C(C(=O)NCN2CCCC2)=C(O)[C@@]2(O)C(=O)C3=C(O)c4c(O)cccc4[C@@](C)(O)C3CC12 (stereo partly drawn) | 103% (inactive) | 119% (inactive) | 112% (inactive) | 95.7% (inactive) | 93.3% (inactive) | 59% | 145% (inactive) | -45.9% (inactive) | 107% (inactive) | 92% (active) | 12.3% (inactive) | 94.1% (active) | -6.79% (inactive) | 30.6% (active) | -0.06 (inactive) | 8% (inactive) | 19.6% (inactive)
CCOC(=O)C1C2C=CC3(CN(c4ccc(Cl)c(F)c4)C(=O)C13)O2 (stereo not drawn) | 100% (inactive) | 99.3% (inactive) | 95.4% (inactive) | 96.6% (inactive) | 94.6% (inactive) | 58.3% | 171% (inactive) | -9.79% (inactive) | 105% (inactive) | 1% (inactive) | 1.75% (inactive) | 36.1% (inactive) | -0.79% (inactive) | 100% (inactive) | 0.33 (inactive) | 2% (inactive) | 12% (inactive)
CC(=O)C1=C(O)C(=O)OC1c1ccc(C)cc1 (stereo not drawn) | 97.1% (inactive) | 119% (inactive) | 91% (inactive) | 132% (inactive) | 106% (inactive) | 61% | 147% (inactive) | 17.3% (inactive) | 103% (inactive) | 2% (inactive) | -1.67% (inactive) | 21.9% (inactive) | -0.38% (inactive) | 101% (inactive) | -0.06 (inactive) | 7% (inactive) | 5.6% (inactive)
COc1ccc(/C=C(/C#N)c2cccnc2)cc1OC | 101% (inactive) | 104% (inactive) | 94.9% (inactive) | 99.4% (inactive) | 99.1% (inactive) | 54.1% | 6.8% (active) | -13.2% (inactive) | 98.6% (inactive) | 3% (inactive) | -1.52% (inactive) | 23.7% (inactive) | 0.34% (inactive) | 105% (inactive) | 0.42 (inactive) | 2% (inactive) | 17.1% (inactive)
O=C(OCC1CCCN2CCCCC12)c1ccc2c(c1)OCO2 (stereo not drawn) | 93.7% (inactive) | 112% (inactive) | 104% (inactive) | 75.9% (inactive) | 95.9% (inactive) | 63.4% | 208% (inactive) | 13.2% (inactive) | 99.6% (inactive) | 5% (inactive) | -1.89% (inactive) | -5.07% (inactive) | 12% (inactive) | 104% (inactive) | -0.38 (inactive) | 15% (inactive) | 0% (inactive)
CCCCN1C[C@H](O)[C@@H](O)[C@H](O)[C@H]1CO | 102% (inactive) | 99.6% (inactive) | 95.7% (inactive) | 103% (inactive) | 113% (inactive) | 64.9% | 203% (inactive) | 13.4% (inactive) | 104% (inactive) | 5% (inactive) | -17% (inactive) | -12.1% (inactive) | 5.64% (inactive) | 104% (inactive) | -0.04 (inactive) | 0% (inactive) | 0.92% (inactive)
O=c1c(C(c2ccccc2)c2c(O)sc3ccccc3c2=O)c(O)sc2ccccc12 | 93.8% (inactive) | 97.6% (inactive) | 91.8% (inactive) | 112% (inactive) | 113% (inactive) | 71.3% | 187% (inactive) | 15.9% (inactive) | 90.1% (inactive) | 1% (inactive) | -1.18% (inactive) | -1.26% (inactive) | 0.43% (inactive) | 107% (inactive) | -0.13 (inactive) | -30% (inactive) | 37.4% (inactive)
CCOc1ccc(CC2CCC(=O)NC2=O)cc1 (stereo not drawn) | 103% (inactive) | 102% (inactive) | 104% (inactive) | 110% (inactive) | 115% (inactive) | 64% | 156% (inactive) | -3.67% (inactive) | 105% (inactive) | 6% (inactive) | -15.9% (inactive) | 12.5% (inactive) | -1.14% (inactive) | 95.7% (inactive) | 0 (inactive) | 9% (inactive) | 20.6% (inactive)
O=C(CN1CCN(Cc2ccccc2)CC1)N1CCCc2c1c(=O)oc1ccc(O)cc21 | 93.3% (inactive) | 127% (inactive) | 108% (inactive) | 77.6% (inactive) | 84.3% (inactive) | 53% | 202% (inactive) | -11% (inactive) | 107% (inactive) | -3% (inactive) | -14.1% (inactive) | 9.01% (inactive) | -1.88% (inactive) | 109% (inactive) | -0.31 (inactive) | 3% (inactive) | 8.19% (inactive)
